Data reported in PubChem BioAssay.
A number with no mark means an inactive call. The rule behind the calls is not given here.

The molecules below were run against Pantothenate synthetase (Mycobacterium tuberculosis (strain ATCC 25618 / H37Rv)) (UniProt P9WIL5) (assay: Recombinant Mtb pantothenate synthetase (PanC) inhibitors, coupled enzyme, confirmatory (AID 375;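 note: 0% = full reaction with vehicle and 100% = no enzyme background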)). Conditions: coupled enzyme assay; at 10 µM, hits give high values.
Sequence of Pantothenate synthetase (Mycobacterium tuberculosis (strain ATCC 25618 / H37Rv)) (P9WIL5 whole entry, looked up): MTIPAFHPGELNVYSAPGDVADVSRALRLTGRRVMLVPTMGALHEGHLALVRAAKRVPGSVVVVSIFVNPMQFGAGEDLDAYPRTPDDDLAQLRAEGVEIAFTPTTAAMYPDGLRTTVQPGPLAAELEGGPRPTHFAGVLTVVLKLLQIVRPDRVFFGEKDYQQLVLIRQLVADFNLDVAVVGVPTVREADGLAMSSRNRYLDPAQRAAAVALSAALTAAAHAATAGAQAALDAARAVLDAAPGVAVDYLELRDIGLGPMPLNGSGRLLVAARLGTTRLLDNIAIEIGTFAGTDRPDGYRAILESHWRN

| SMILES | inhibition [%] |
| --- | --- |
| CCOC(=O)c1cc(-c2ccco2)nc2c1c(C)nn2CCC#N | 0 |
| c1coc(-c2nnc(NC3=NCCC3)o2)c1 | 0 |
| Cc1nnc(SCC(=O)Nc2ccc3c(c2)OCCO3)n1CC1CCCO1 (stereo not given) | 0 |
| CC(C)(C)n1cnc2cc(NS(=O)(=O)c3ccc(Br)cc3)ccc21 | 7 |
| Cc1nnc(NC(=O)CCC(=O)N2CCC(C)CC2)s1 | 0 |
| Nc1nc(-c2ccc(Cl)cc2)cc(C(F)(F)F)n1 | 0 |
| CCn1c(CSc2nc(C)cc(C)n2)nnc1SCC(=O)Nc1ccccc1 | 5 |
| Cc1occc1-c1nnc(SCC(=O)N2CCOCC2)n1Cc1ccco1 | 6 |
| COc1cccc(C2C(C(=O)c3cc4ccccc4o3)=C(O)C(=O)N2CCN(C)C)c1OC (stereo not given) | 1 |
| Cc1ccccc1CNS(=O)(=O)c1ccc2c(c1)OCCO2 | 0 |
| CCn1c(=O)n(CC(=O)N(C)Cc2ccccc2)c(=O)c2ccccc21 | 12 |
| Cc1ccc(C(=O)OCC(=O)c2ccc(Cl)s2)s1 | 4 |
| O=C(OCCN=C1NS(=O)(=O)c2ccccc21)C1CC(=O)N(c2ccc(Cl)cc2)C1 (stereo not given) | 0 |
| Cn1c(=O)oc2cc(S(=O)(=O)N3CCC(C(=O)Nc4ccc(OC(F)(F)F)cc4)CC3)ccc21 | 0 |
| O=C(CCNC(=O)c1ccc(Br)o1)NC1CCCC1 | 0 |
| Cc1cc(C)nc(NC2=NCC(=O)N2c2ccc(Cl)cc2)n1 | 0 |
| C=CCOc1ccc(/C=N/n2cncn2)cc1OC | 0 |
| COc1ccccc1S(=O)(=O)Cc1ccc(C(=O)N2CCN(c3ccc(C)cc3)C(C)C2)o1 (stereo not given) | 13 |
| CC(=O)[C@H]1CC[C@H]2[C@@H]3CCC4=CC(=O)CC[C@]4(C)[C@H]3CC[C@]12C | 5 |
| CC(=O)Nc1ccc(S(=O)(=O)n2cnc(C)c2)cc1 | 3 |

| SMILES | inhibition [%] |
| --- | --- |
| CCCCn1nnc(NC(=O)Cc2ccc(Cl)cc2)n1 | 0 |
| CCOC(=O)N1CCN(Cc2nc3c(c(=O)[nH]c(=O)n3C)n2Cc2cc(C)ccc2C)CC1 | 0 |
| CN1CCN(CC#CCC(O)(c2ccccc2)C2CCCC2)CC1 (stereo not given) | 0 |
| COc1ccc(NC(=O)c2ccco2)cc1NC(=O)c1cccs1 | 0 |
| CCOC(=O)Cn1nc(-c2ccc(C)cc2)ccc1=O | 0 |
| COc1cccc(CNc2nc3nc(C)c(Cl)c(C)n3n2)c1 | 12 |
| Cc1onc(-c2c(Cl)cccc2Cl)c1C(N)=O | 0 |
| OC(CN1CCN(c2ccccn2)CC1)Cn1c2ccccc2c2ccccc21 (stereo not given) | 0 |
| CC(C)C(=O)Nc1ccc(C(=O)NCc2cccnc2)cc1 | 0 |
| CCOc1ccc(OCC)c(NC(=O)CCCN2C(=O)c3cccnc3C2=O)c1 | 0 |
| CN(C)S(=O)(=O)c1cccc(C(=O)Nc2cccnc2)c1 | 0 |
| CCOC(=O)c1c2n(c3ccc(O)cc13)CCCCC2 | 0 |
| O=C1CCCC2=C1C(c1cccc(Br)c1)n1nc(-c3ccco3)nc1N2 (stereo not given) | 0 |
| CSc1ncc(Cl)c(C(=O)Nc2ccc(S(=O)(=O)N3CCOCC3)cc2)n1 | 0 |
| COc1cc(CNc2ccc(N3CCOCC3)c(C(=O)O)c2)ccc1OCC(N)=O | 1 |
| CC(C)CC1NC2(C(=O)N(C)c3ccccc32)C2C(=O)N(C(C)C)C(=O)C12 (stereo not given) | 0 |
| CCOC(=O)NC(c1ccccc1)C1CCCCC1=O (stereo not given) | 0 |
| Cc1csc(NC(=O)CSc2nsc(SCC(=O)Nc3nc(C)cs3)c2C#N)n1 | 2 |
| CCCOc1ccc(N2C(=O)C3ON(c4ccccc4)C(c4ccc(O)c(OC)c4)C3C2=O)cc1 (stereo not given) | 1 |
| c1ccc(-c2ccc(C(c3ccccc3)n3ccnc3)cc2)cc1 (stereo not given) | 3 |
